In the library only some 19% were active in any assay of this set; here they are far more common.
MCF10A rerep – induces DNA re-replication in MCF 10a normal breast cells; MCF 10A DNA re-replication, Hoechst nuclear intensity, 48 h; Potency, µM (titrated, usually from 46.1 µM), inactives show at the top dose activity, positive = re-replication, actives largely listed as activators; 350,000 compounds, 2.9% hits; AID 624296; also: potency is read from the fitted curve at half-maximal effect; % of control where 0% means no effect; nearly all actives have a fitted effect of over 50% in size
BCR signal inh – chronic active BCR signaling inhibition; 340,000 compounds, 0.05% hits; ABC-DLBCL IkBa-CBG/CBR reporter, luminescence ratio, 4 h; Potency, µM (doses to about 46.1 µM), inactives show at the highest dose activity change, negative = inhibition, usual class: inhibitors; active = well fitted inhibition curve with a large enough effect in the signal ratio, with a control signal flat, not every such curve was filed as active; inconclusive = small, poorly fitted or top-dose-only effect, or effect the other way, or a change in a side signal; the % refers to the signal ratio;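 also: potency is read from the fitted curve at half-maximal effect; plate controls were basal doxycycline-induced cells for no effect and cells given 10 µM MG132 for full effect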
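Cell line TMD8 (human ABC DLBCL), stably expressing tet-inducible CBG68-IkBa fusion and CBR; IMDM/0.5% FBS; cpd up to 46 uM; dox induction, 4 h, 37C/5% CO2; dual luminescence; green/red ratio; MG132 control.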
TDP1 cell CPT – DT40-hTDP1 cell growth loss with CPT; Potency, µM (doses to about 46.2 µM), without a hit: at the top dose activity change, negative = growth inhibition, most hits filed as inhibitors; chicken DT40 Tdp1-/-;hTDP1 cells + 20 nM CPT, ATP luminescence, 48 h; 420,000 compounds, 12% hits; also: potency is read from the fitted curve at half-maximal effect; % is scaled to controls: 0 for no effect and ±100 for the full control effect; nearly all actives have a fitted effect of over 55% in size
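Chicken DT40 Tdp1-/- cells stably complemented with human TDP1 were seeded at 400 cells/well in medium containing 20 nM camptothecin, exposed to pin-transferred compounds, and grown at 37 °C for at least 48 hr. Viability was read as ATP luminescence.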
DT40 TDP1 no CPT – qHTS for Inhibitors of human tyrosyl-DNA phosphodiesterase 1 (TDP1): qHTS in cells in absence of CPT; DT40 Tdp1-/- hTDP1 cells, no CPT, ATP luminescence, 48 h; Potency, µM (top dose mostly 46.2 µM), inactives show at the highest dose activity change, negative = growth inhibition, usual class: inhibitors; 420,000 compounds, 15% hits; AID 686978, 2013; also: potency is read from the fitted curve at half-maximal effect; % is scaled to controls: 0 for no effect and ±100 for the full control effect; nearly all actives have a fitted effect of over 55% in size
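Seeded 400 DT40-hTDP1 cells/well (vehicle DMSO, no 20 nM CPT); pinned compounds; ≥48 hr at 37 °C; CellTiter-Glo luminescence as viability measure.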
IL-1B inflam inh – blocks inflammasome-driven IL-1 beta release; THP-1 LPS/ATP IL-1B secretion, AlphaLISA, 16 h; hits give low values; activity change, % at 57.5 µM; 360,000 compounds, 4.7% hits; AID 743279; in the data active = activity change below about -50%; inconclusive = mostly about -30% to -49%; also: % is scaled to controls: 0 for no effect and ±100 for the full control effect
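Secreted IL-1B measured by AlphaLISA bead assay after 16 h compound exposure of THP-1 cells; compounds (final up to 57.5 uM) added 1 h before LPS (250 ng/mL) and ATP (1.25 mM) stimulation; lower signal means less secretion.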
SW480 rereplic – induces DNA re-replication in SW480 colon adenocarcinoma cells; SW480 DNA re-replication, Hoechst DNA content imaging, 48 h; Potency, µM (highest dose often 46.1 µM), for the others: top-dose re-replication activation, usual class: activators; 340,000 compounds, 1.8% hits; AID 624297; also: potency is read from the fitted curve at half-maximal effect; % of control where 0% means no effect; nearly all actives have a fitted effect of over 55% in size
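Treated cells incubate 48 hr (37 C, 5% CO2), are stained 40 min with Hoechst, and nuclear fluorescence is enumerated; a rise in nuclei with high DNA signal marks re-replication.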
* hit, by the source's call; i = inactive; u = inconclusive; x = no result given; ! = repeats disagree; [ ] = dose if it differs, or a comment. Unless noted, calls follow the shape of the dose curve; as a rule, active = well fitted curve in the direction sought with a large enough effect; inconclusive = small, poorly fitted or top-dose-only effect, or another doubt; inactive = no such curve, though single readings can be large; an effect the other way counts as inactive or inconclusive.

SMILES	MCF10A rerep	BCR signal inh	TDP1 cell CPT	DT40 TDP1 no CPT	IL-1B inflam inh	SW480 rereplic
COc1ccc(OC)c(/C=N/N=C2\SCC(=O)N2Cc2ccco2)c1	-2.1%	-7.2%	-22.4%	u	12.4	20.1%
COc1ccc(-c2nc3scc(CCNS(=O)(=O)c4c(C)noc4C)n3n2)cc1	x	-22.1%	u	u	x	x
Cc1cccc(N2C(=O)/C(=C\c3ccc(C(=O)O)cc3)c3ccccc3C2=O)c1	3.5%	7.2%	18.4µM*	u	-15.2	2.3%
CCOc1cc(CNCCCN2CCOCC2)cc(Br)c1OCc1ccccc1Cl	u	u	3.66µM*	4.61µM*	-101.3*	u
CN(C)/C=C1\N=C(c2ccccc2)OC1=O	-7.0%	3.7%	-4.0%	-19.0%	-26.3	-2.0%
Cc1ccc([C@H]2C[C@@H](n3cc(COC(=O)c4ccccc4)nn3)[C@H](O)CN2C(=O)C2CCCCC2)cc1	x	x	u	20.6µM*	-23.7	x
N=c1c2c(-c3ccccc3)c(-c3ccccc3)n(Cc3ccco3)c2ncn1CCN1CCOCC1	u	u	u	u	-81.2*	27.3%
COc1ccc(NC(=O)c2ccc(Cl)c(S(=O)(=O)N3CCc4ccccc4C3)c2)cn1	u	u	20.6µM*	23.1µM*	-15.5	-2.5%
O=S(=O)(c1ccccc1)N(Cc1nc(-c2ccccc2)no1)C1CCCCC1	26.8%	6.6%	u	20.6µM*	-7.7	3.8%
COc1cc2cc(CN(CCc3cccc(C)c3)C(=S)NCCCN3CCOCC3)c(=O)[nH]c2cc1OC	15.1%	-13.5%	u	u	-61.7*	0.2%
N#CCc1ccc(NS(=O)(=O)c2ccc(N3CCCC3=O)cc2)cc1	-0.7%	-3.8%	13µM*	u	62.3	-2.0%
COc1cc(N(C)C)c([N+](=O)[O-])cc1C(=O)N1CCOCC1	5.9%	0.0%	-1.2%	17.8%	-8.8	-0.4%
Cc1cc(C)c2c(c1)-c1c(ssc1=S)C(C)(C)N2C(=O)CN1C(=O)c2ccccc2C1=O	6.4%	6.2%	20.6µM*	u	-2.7	3.8%
Nc1ncnc2c1ncn2-c1ccccc1Cl	1.0%	x	-5.9%	1.8%	-6.1	-3.9%
O=c1ccn([C@@H]2O[C@H](COS(=O)(=O)O)[C@@H](O)[C@H]2O)c(=O)[nH]1	u	-1.1%	5.17µM*	4.11µM*	-2.1	15.6%
CN1CCN(C(=O)CSc2nc3ccc(NC(=O)c4ccccc4F)cc3s2)CC1	23.7%	0.8%	u	u	31.7	-9.9%
CCCCNC(=O)C1(C)CCN1C(=O)c1ccccc1Br (configuration not stated)	x	x	-1.4%	-4.9%	u	x
O=C(/C=C/c1ccncc1)c1ccc2c(c1)OCCO2	u	u	u	14.6µM*	-97.6*	u
CCOC(=O)c1nn(-c2ccc(F)cc2)cc1O	-7.2%	1.4%	13.2%	10.8%	-7.3	3.4%
O=C(O)c1nccnc1C(=O)Nc1ccc(Cl)cn1	6.9%	5.1%	-11.3%	-18.4%	19.0	u
CCOC(=O)c1ccc(NC(=S)N(Cc2cccnc2)Cc2ccco2)cc1	-1.4%	-0.6%	-2.8%	u	-3.0	u
COc1ccc(NC(=O)N2C[C@H]3CON(C)[C@H]3C[C@H]2c2ccc(N3CCCCC3)cc2)cc1	x	x	-6.8%	2.3%	7.1	x
O=C(N=Nc1c(O)[nH]c2ccccc12)c1ccccc1NS(=O)(=O)c1cccs1	-0.3%	5.7%	16.4µM*	-29.2%	-1.2	u
O=C(O)COc1cccc(-c2ocnc2-c2nc(-c3ccccc3)c(-c3ccccc3)o2)c1	x	x	-3.4%	2.3%	x	x
CC(=O)Nc1ccc(Nc2nc(-c3sc(NC(C)=O)nc3C)cs2)cc1	u	u	16.4µM*	13µM*	-95.3*	4.7%
SMILES	MCF10A rerep	BCR signal inh	TDP1 cell CPT	DT40 TDP1 no CPT	IL-1B inflam inh	SW480 rereplic
C=CCn1c(N/N=C/c2ccc(O)cc2)nc2ccccc2c1=O	7.2%	u	-36.6%	14.6µM*	16.6	-12.4%
Cc1cc(O)c(C(=O)/C=C/c2ccc(Cl)cc2)c(=O)o1	u	3.4%	u	u	u	-1.4%
COC(=O)c1sccc1S(=O)(=O)NCc1ccc(S(N)(=O)=O)cc1	1.8%	6.0%	2.1%	-19.6%	-14.2	-4.9%
CN1CCN2c3ncccc3Cc3ccccc3[C@@H]2C1	0.2%	-0.9%	0.3%	-2.5%	-2.3	11.2%
COc1ccc(NC(=O)CCSc2nc(-c3ccco3)cc(C(F)(F)F)n2)cc1	x	x	-13.7%	-7.8%	x	x
O=C(c1ccccc1Cl)N1CCCCC1CCN1CCOCC1 (configuration not stated)	x	x	-19.8%	-15.8%	x	x
COc1ccccc1N=CC1=C(O)CC(c2ccccc2)CC1=O (configuration not stated)	u	u	5.17µM*	9.2µM*	0.0	-4.2%
COC(=O)c1ccc2nc(-c3ccccc3)c(Cc3ccc(C)cc3)n2c1	x	x	u	u	22.6	x
COc1ccccc1-c1noc(-c2ccc(N3CCOCC3)c([N+](=O)[O-])c2)n1	x	x	20.6µM*	13µM*	x	x
Oc1ccc(C[C@@H](CN2CCCC2CN2C(=S)NC[C@@H]2Cc2ccccc2)N2C[C@H](Cc3ccccc3)N(CC3CCCCC3)C2=S)cc1 (some centres not stated)	x	x	14.6µM*	20.6µM*	-8.0	x
Cc1cc(SCC(=O)Nc2nsc(-c3ccc(C(C)(C)C)cc3)n2)nc2ccccc12	x	x	u	-99.4%	x	x
COc1cc(CNc2nnnn2C)cc(OC)c1OC	10.2%	-0.4%	16.1%	-7.2%	2.8	-1.0%
CCCCNC(=O)C1(C)CCCCN1C(=O)c1c(Cl)cccc1Cl (configuration not stated)	x	x	u	13µM*	21.0	x
Cc1ccc2nc(C)cc(Nc3ccc4c(c3)OCCO4)c2c1	0.4%	0.4%	22.4µM*	12.6µM*	u	2.7%[9.22 µM]
O=C1N=C(N2CCCCC2)S/C1=C\c1ccncc1	7.9%	-5.3%	6.2%	-29.1%	-52.0*	-1.3%[9.22 µM]
Oc1ccc(N2CCN(Cc3cc4c(cc3Br)OCCO4)CC2)cc1	u	-0.1%	u	23.1µM*	-2.1	25.3%
Cc1ccc(C)c(OCCCC(=O)Nc2ccccc2C(N)=O)c1	30.0%	4.3%	u	16.4µM*	-2.5	u
CCNC(=O)N(C)C[C@H]1N[C@@](C)(C(=O)OC)[C@H]2C(=O)N(C)C(=O)[C@@H]12	-3.9%	u	-6.2%	-16.2%	14.5	-3.7%

From PubChem
